Records with an inconclusive call do not appear. Entries that show only a call come without a potency. Activity calls are given as the source filed them. The call rests on the fitted dose curve; in most records, active means well fitted inhibition curve with a large enough effect; inconclusive means small, poorly fitted or top-dose-only effect; inactive means no such curve, though single readings can be large or run the other way.

This assay has as its target Retinaldehyde dehydrogenase 3 (Homo sapiens) (UniProt P47895). Briefly: qHTS for Inhibitors of the Aldehyde Dehydrogenase Family (ALDH1A3) Validation screen (AID 2061312). Further: nearly all actives have a fitted effect of over 45% in size. Particulars: ALDH1A3 enzyme inhibition qHTS validation, fluorescence; series mostly up to 84.7 µM.
For the compound `CCOC(=O)Nc1cc(-c2ccc(C)c(NS(C)(=O)=O)c2)nn2c(C)nnc12`, the Potency result was “inactive”.

`CSc1ccc(C(=O)N[C@@H]2CCCC[C@@H]2NC(=O)CNC(=O)c2cc(C(F)(F)F)ccc2NC(=O)NC(C)C)cc1`: the Potency entry is “inactive”. For the compound `CC(C)c1ccc(NC(=O)Cn2cnc3c2c(=O)n(C)c(=O)n3C)cc1`, the Potency result was “inactive”. Regarding `CC(c1ncncc1F)C(O)(Cn1cncn1)c1ccc(F)cc1F` (stereo not given), the Potency result is “inactive”. Turning to `CC(=O)SCC(=O)c1ccc(NS(=O)(=O)c2ccc(OCCCN(C)C)cc2)nc1`, the Potency result was “inactive”.

As to `CC(C)(F)C[C@@H](N[C@@H](c1ccc(-c2ccc(S(C)(=O)=O)cc2)cc1)C(F)(F)F)C(=O)NC1(C#N)CC1`, the Potency result is “inactive”. With `O=C(O)c1ccccc1NC(=O)N1CCC(c2ccccc2C(F)(F)F)CC1` the entry was “inactive”; with `CCCCOc1ccc(-c2cncc(C(=O)NCc3cccnc3N3CCOCC3)c2)cc1Cl`, “inactive”; with `CCCCS(=O)(=O)NC(Cc1ccc(OCCCCC2CCNCC2)cc1)C(=O)O` (stereo not given), “inactive”. With `O=C(NCCCn1ccnc1)c1cc(-c2ccco2)on1` the entry was “inactive”. Take `CN1CCN(Cc2ccc(NC(=O)Cc3ccc(Oc4cc(NC(=O)C5CC5)ncn4)cc3)cc2C(F)(F)F)CC1`: the Potency entry is “inactive”. With `c1ccc(CN(CC2=NCCN2)c2ccccc2)cc1`, the Potency entry was “inactive”. On to `COc1cc(C(=O)NCC2(N(C)C)CCCC2)cc(OC)c1OCc1ccccc1`, for which the Potency result was “inactive”. In the case of `CCC(C)c1ccc(NC(=O)Cn2cnc3c2c(=O)n(C)c(=O)n3C)cc1` (stereo not given), the Potency entry is “inactive”. For `O=C(Nc1ccc(N2CCC(C(=O)N3CCOCC3)CC2)cc1)c1cnc(Oc2ccccc2)nc1`, the Potency entry was “inactive”.
